HP1b binding inh = inhibitors of HP1-beta chromodomain binding to methylated histone tails; P83916; AlphaScreen HP1-beta / biotin-H3K9me3 peptide binding; Potency, µM (top dose mostly 114 µM), most hits filed as inhibitors; 0.56% of 390,000 active; also: nearly all actives have a fitted effect of over 70% in size
Target sequence (P83916 whole entry, looked up): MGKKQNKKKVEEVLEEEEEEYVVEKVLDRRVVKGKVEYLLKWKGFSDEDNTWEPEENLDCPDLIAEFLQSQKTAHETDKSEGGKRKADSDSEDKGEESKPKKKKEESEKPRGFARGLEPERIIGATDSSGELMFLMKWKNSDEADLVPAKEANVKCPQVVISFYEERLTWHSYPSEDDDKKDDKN
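AlphaScreen: HP1-beta (50 nM) preformed 30 min with biotin-H3(1-18)K9me3 peptide (50 nM) in PBS pH 7.4, 0.01% Tween-20. Compound added for 30 min at RT, then streptavidin donor/nickel chelate acceptor beads (10 ug/mL) for 30 min.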
Sfp inh = blocks B. subtilis Sfp PPTase activity | 3.5% of 310,000 active | Q9F4F7 | Biochemical Sfp PPTase activity, qHTS | AID 1490 | Potency, µM, usual class: inhibitors;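 also: the enzyme is Sfp with the accession as filed and its product quenches rhodamine fluorescence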
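Sfp 15 nM + cpd, 15 min RT; start w/ rhodamine-CoA 5 uM, BHQ-2-YbbR 12.5 uM (final); 50 mM Hepes pH 7.6, 10 mM MgCl2, 0.01% NP-40, 0.01% BSA; read 525/598 nm at 0 and 30 min.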
BAZ2B inh = BAZ2B (human) inhibition | Q9UIF8 | AlphaScreen BAZ2B-H3K14Ac peptide displacement | Potency, µM (highest dose often 114 µM), hits mostly inhibitors | 4.4% of 360,000 active | AID 504333; also: nearly all actives have a fitted effect of over 60% in size
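Multi-concentration screen (max 110 uM) measuring displacement of acetylated histone H3 peptide from BAZ2B by AlphaScreen, using 50 nM protein, 50 nM peptide and 10 ug/mL streptavidin donor plus Ni-chelate acceptor beads.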
G9a inh = blocks human histone lysine methyltransferase G9a; Q96KQ7; G9a H3K9 monomethylation, AlphaScreen, 2 h; Potency, µM (titrated, usually from 102 µM), hits mostly inhibitors; 8.8% of 350,000 active; also: nearly all actives have a fitted effect of over 75% in size
Target sequence (Q96KQ7 913-1193 limits assumed): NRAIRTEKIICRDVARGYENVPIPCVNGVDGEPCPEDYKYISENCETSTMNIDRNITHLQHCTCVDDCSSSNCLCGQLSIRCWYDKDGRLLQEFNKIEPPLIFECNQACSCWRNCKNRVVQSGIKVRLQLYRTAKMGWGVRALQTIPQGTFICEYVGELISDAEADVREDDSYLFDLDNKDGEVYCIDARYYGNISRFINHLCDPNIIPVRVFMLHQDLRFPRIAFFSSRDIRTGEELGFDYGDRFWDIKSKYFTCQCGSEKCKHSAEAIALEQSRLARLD
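Readings reflect AlphaScreen signal from monomethyl-H3K9 antibody detection. HMT at 20 nM; substrate b-H3K9 500 nM; cofactor SAM 20 uM; 2 h RT reaction; compounds tested as titrations in qHTS with 15 min preincubation.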
JMJD2A Tudor inh = blocks the human JMJD2A Tudor domain | O75164 | AlphaScreen JMJD2A-Tudor / H3K4me3 peptide binding | Potency, µM (highest dose often 114 µM), hits mostly inhibitors | 4.4% of 390,000 active | AID 504339; also: nearly all actives have a fitted effect of over 50% in size
Numbers stand for hits; i = inactive; ? = inconclusive; nt = not tested or not shown; ! = a repeat was not active; [ ] = dose if it differs, or a comment. This is a sample that favours compounds with a hit; in the whole collection about 12% have one here. Calls follow the shape of the dose curve; as a rule, active = well fitted curve in the direction sought with a large enough effect; inconclusive = small, poorly fitted or top-dose-only effect, or another doubt; inactive = no such curve, though single readings can be large; an effect the other way counts as inactive or inconclusive.

SMILES | HP1b binding inh | Sfp inh | BAZ2B inh | G9a inh | JMJD2A Tudor inh
Oc1cc2c(cc1C(c1ccc(Br)cc1)N1CCCC1)OCO2 (centres undefined) | 16µM | 18µM | 40µM | 1.6µM | 7.9µM
Cc1ccc(C)c(NC(=O)CSc2ncc3c(n2)-c2ccc(Cl)cc2N(C)S3(=O)=O)c1 | i | nt | i | i | i
Cc1ccccc1NC(=O)Cn1nnc(C(=O)NCCc2ccccc2)c1N | i | nt | nt | i | i
O=C(COc1ccccc1Cl)Nc1ccc(C(=O)O)cc1NC(=O)COc1ccccc1Cl | i | i | i | i[12.7 µM] | i
CCN1CCN(CCOc2ccccc2OCc2ccccc2)CC1 | ? | i | 22µM | 20µM | 13µM
CCc1ccc2oc(C(=O)Nc3cc(C)ccc3C)cc(=O)c2c1 | i | nt | i | i | i
COc1ccc(/C(C)=N\Nc2nc(-c3ccccc3)cc(=O)[nH]2)cc1 | i | i | i | 8.91µM | ?
c1cc2c(cc1CNc1ccc(N3CCOCC3)cc1)OCO2 | ? | nt | nt | nt | 50µM
O=C(CBr)c1ccc([N+](=O)[O-])c(CS(=O)(=O)c2ccc(Cl)cc2)c1 | i | 56µM | i | 7.1µM | ?
CCC(C)NC(=O)C1c2ccccc2C(=O)N1Cc1cc(OC)ccc1OC (centres undefined) | i | i | i | i | i
Clc1ccc(Cl)c(OCCCCNCc2ccccc2)c1 | ? | i | ? | ? | 1.26µM
O=C(O)/C=C/c1ccc(O)c(O)c1 | i | 56µM! | ? | 11µM | ?
O=C1c2ccccc2CC1Sc1nnc(-c2ccncc2)o1 (centres undefined) | i | i | i | ? | ?
O=C(Nc1ccc2ccccc2c1)c1ccc(Cl)cc1Cl | i | i | i | i | i
N#Cc1sc2nc(-c3cccs3)cc(-c3ccccc3)c2c1N | i | 45µM | i | i[2.33 µM] | i
O=C(NNC(=O)c1ccc(NC(=O)c2ccccc2)cc1)Nc1ccccc1 | i | i | 70.8µM | ? | ?
COC(=O)NNC(=O)c1ccc(Cl)cc1Cl | i | i | i | i | i
Nc1c(C(=O)c2ccc(Br)s2)oc2ccccc12 | i | i | i | 45µM | i
Cc1ccccc1NC(=O)CSc1nc2ccc(NC(=O)CCc3ccccc3)cc2s1 | i | nt | i | i | i
COc1ccc(S(=O)(=O)Nc2cccc3c2O[C@H](CN(C)C(=O)Nc2c(C)noc2C)[C@@H](C)CN([C@H](C)CO)C3=O)cc1 | i | nt | nt | nt | i
CCOc1ccc(OCc2ccc(C(=O)Nc3cccnc3)cc2)cc1 | i | nt | i | i[12.7 µM] | i
Oc1ccccc1N=Cc1sc2ccccc2c1Cl | ? | 56.2µM | ? | ? | i
CC(C)C(NCc1c(Cl)cccc1Cl)C(=O)O (centres undefined) | i | i | i | 79µM | i
O=C(O)C1CCCCC1C(=O)Nc1ccccc1Nc1ccccc1 (centres undefined) | i | i | i | ? | i
CCCC(c1nnnn1Cc1ccco1)N1CCN(c2ccccc2)CC1 (centres undefined) | i | i | 56.2µM | ? | i
SMILES | HP1b binding inh | Sfp inh | BAZ2B inh | G9a inh | JMJD2A Tudor inh
CCOC(=O)[C@@H]1[C@H]2COc3ccccc3[C@@H]2N2C(=O)N(c3ccc(F)cc3)C(=O)[C@]12C | i | nt | nt | nt | i
COc1ccc2oc(C(=O)Nc3ccc(N4CCOCC4)cc3)c(C)c2c1 | i | nt | 50µM | 50µM | ?
Cc1cccc(NC(=O)CNC(=O)Cn2ncc(Cl)c(Cl)c2=O)c1C | 71µM | nt | nt | nt | 45µM
Cc1ccc(C(=O)NC(=S)Nc2ccc(N3CCOCC3)cc2)c(C)c1 | ? | i | 22µM | nt | ?
CCn1c(SCc2ccccc2)nc2c1c(=O)[nH]c(=O)n2C | i | i | i | 45µM | i
Cc1ccc(C(=O)Nc2nc3nc(C)cc(=O)n3[nH]2)cc1 | i | nt | i | i | ?
O=C(O)c1ccccn1 | i | 25µM | 2.8µM | 0.56µM! | 4µM
CN(C(=O)c1ccc2c(Cl)c3c(nc2c1)CCC3)c1ccccc1F | i | nt | i | i | ?
CCn1c2ccccc2c2cc(/C=N/n3c(-c4cc(C)[nH]n4)n[nH]c3=S)ccc21 | i | i | i | 2.5µM | ?
CC(C(=O)NC1C=CS(=O)(=O)C1)N1C(=O)/C(=C/c2cccc(Cl)c2)SC1=S (centres undefined) | i | i | ? | 25.1µM | ?
O=C(Nc1ccccc1)Nc1nnc(SCC(=O)N2CCCCC2)s1 | i | nt | i | ? | i
Cc1ccccc1OCCCC(=O)Nc1ccc2c(c1)OCO2 | i | i | i | 20µM | i
CCC1CCCCN1CCCNC(=O)c1ccc2c(c1)N(Cc1ccccc1F)C(=O)c1ccccc1S2(=O)=O (centres undefined) | i | nt | i | i | i
Cc1ccc(S(=O)(=O)N(C(=O)c2ccncc2)c2ccc(OC(=O)c3ccncc3)c3ccccc23)c(C)c1 | ? | 45µM | ? | 1.6µM | ?
C/C(=N\NC(=O)C(C)Oc1ccc([N+](=O)[O-])cc1)c1ccccn1 (centres undefined) | i | i | 25µM | i | 56µM
CCCCC(c1nnnn1CCOC)N1CCN(c2cccc(OC)c2)CC1 (centres undefined) | i | i | 50.1µM | 44.7µM | i[11.4 µM]
COCCCN1C(=O)C(O)=C(C(=O)c2ccc(C)o2)C1c1cccc(Br)c1 (centres undefined) | i | i | i | i | 89.1µM
COc1ccc(Cl)cc1NC(=O)Cn1nnc(C(=O)NCCc2ccc(OC)c(OC)c2)c1N | i | i | i | i | i
Cn1c(=O)c2c(nc(NCCCO)n2Cc2cccc(C(F)(F)F)c2)n(C)c1=O | i | i | i | i[12.7 µM] | i
COc1ccc(C(=O)Nc2ccc(N3CCOCC3)cc2)cc1S(=O)(=O)N1CCCC1 | i | nt | i | 50µM | i
COc1ccc(OC)c2c(=S)c3ccccc3[nH]c12 | nt | 56.2µM | nt | nt | nt
Cc1c(C(=O)NC2CCS(=O)(=O)C2)oc2ccccc12 (centres undefined) | i | i | i | 45µM | i
CCn1cc(S(=O)(=O)c2cccc(C)c2)c(=O)c2cc(F)c(N3CCN(c4ccccc4)CC3)cc21 | i | nt | i | i | i
COc1ccc(Br)cc1C(=O)NC(=S)Nc1ccc(Cl)c(C(=O)O)c1 | ? | 45µM | i | 20µM | i
Cc1ccc(C)n1NC(=O)c1cccs1 | i | i | i | i[12.7 µM] | i
Cc1noc(C)c1NC(=O)N(C)C[C@@H]1Oc2c(NC(=O)c3ccncc3)cccc2C(=O)N([C@H](C)CO)C[C@@H]1C | i | nt | nt | nt | 35µM
Brc1ccc(C2=CC(c3cccs3)n3ncnc3N2)cc1 (centres undefined) | i | 79.4µM | i | i[0.501 µM] | i
S=c1[nH]nc(Cc2cccc3ccccc23)o1 | i | i | i | 2.2µM | 79µM
CN1/C(=C/C(=O)C2CCC2)Sc2ccccc21 | i | ? | ? | ? | i
Cc1ccc2c(c1)c(CC(NC(=O)c1ccccc1Oc1ccccc1)C(=O)O)cn2C(=O)OCc1ccccc1 (centres undefined) | nt | i | nt | nt | nt

Assay outcomes: PubChem BioAssay, National Center for Advancing Translational Sciences (NCATS)
